In PubChem BioAssay AID1159580 (chemical genetic matrix, 2015):
Values joined by “and” are separate entries in the source; they are usually repeats but may differ in a detail not shown here. Equal entries are not always repeated. About 2,000 (36%) of roughly 5,500 compounds were called active. Roughly 18% stayed inconclusive and do not appear here. No stated cut-off is given here; in the data, active means normalized growth mostly below about 0.91 (no sharp cut-off); inconclusive means no clear call, values can overlap the other calls; inactive means mostly above about 0.92. This is one part of the list.

Experiment: chemical genetic growth profiling, strain panel (AID 1159580);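 further: tested at 20 µM; growth read once vehicle control cultures reached saturation at 30 °C; 1 = growth at the plate median or of vehicle wells; lower values mean less growth of the strain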
Details: S. cerevisiae deletion strains, growth OD

Measured: normalized growth

CN[C@@H]1C(OC2[C@H](O[C@H]3[C@H](O)[C@@H](O)[C@H](N=C(N)N)[C@@H](O)[C@@H]3N=C(N)N)OC(C)[C@]2(O)CO)OC(CO)C(O)C1O (some centres not stated)
inactive: locus YAL021C, strain ccr4, hits give low values 1.02 | locus YAL026C, strain drs2, hits give low values 1.02 | locus YAL030W, strain snc1, hits give low values 0.997 | locus YBL061C, strain skt5, hits give low values 0.996 | locus YBR009C, strain hhf1, hits give low values 1.01 | locus YBR021W, strain FUR4, hits give low values 0.988 | locus YBR023C, strain chs3, hits give low values 1.01 | locus YBR171W, strain sec66, hits give low values 0.996 | locus YBR229C, strain ROT2, hits give low values 0.993 | locus YBR231C, strain swc5, hits give low values 1.01 | locus YBR279W, strain paf1, hits give low values 1.01 | locus YCL011C, strain gbp2, hits give low values 1.05 | locus YCL016C, strain dcc1, hits give low values 1.02 | locus YCL029C, strain bik1, hits give low values 0.978 | locus YCL069W, strain vba3, hits give low values 1.03 | locus YCR088W, strain abp1, hits give low values 0.994 | locus YDL005C, strain med2, hits give low values 0.998 | locus YDL035C, strain GPR1, hits give low values 1.03 | locus YDL040C, strain nat1, hits give low values 0.999 | locus YDL074C, strain BRE1, hits give low values 0.989 | locus YDL101C, strain DUN1, hits give low values 0.979 | locus YDL185W, strain tfp1, hits give low values 0.984 | locus YDL192W, strain arf1, hits give low values 0.989 | locus YDR001C, strain nth1, hits give low values 1.02 | locus YDR069C, strain doa4, hits give low values 1 | locus YDR101C, strain arx1, hits give low values 0.992 | locus YDR137W, strain rgp1, hits give low values 0.998 | locus YDR159W, strain sac3, hits give low values 0.982 | locus YDR162C, strain NBP2, hits give low values 1.01 | locus YDR195W, strain ref2 0.942 | locus YDR297W, strain sur2, hits give low values 1 | locus YDR318W, strain mcm21, hits give low values 0.98 | locus YDR334W, strain swr1, hits give low values 1.02 | locus YDR335W, strain msn5, hits give low values 1.01 | locus YDR388W, hits give low values 0.975 | locus YDR392W, strain spt3, hits give low values 1.02 | locus YDR502C, strain sam2, hits give low values 0.985 | locus YEL003W, strain gim4, hits give low values 1 | locus YEL037C, strain rad23, hits give low values 1.01 | locus YEL061C, strain CIN8 (second series), hits give low values 1.01 | locus YEL061C, strain CIN8, hits give low values 0.995 | locus YER015W, strain faa2, hits give low values 1.01 | locus YER016W, strain bim1, hits give low values 1 | locus YER110C, hits give low values 0.97 | locus YER111C, strain swi4, hits give low values 1.01 | locus YER155C, strain BEM2 (second series), hits give low values 0.994 | locus YER155C, strain BEM2, hits give low values 0.987 | locus YER167W, strain BCK2, hits give low values 0.99 | locus YFR010W, strain ubp6, hits give low values 0.993 | locus YGL078C, strain dbp3, hits give low values 0.97 | locus YGL086W, strain mad1, hits give low values 1 | locus YGL167C, strain pmr1, hits give low values 0.996 | locus YGL173C, strain kem1, hits give low values 1.02 | locus YGL227W, strain vid30, hits give low values 0.993 | locus YGL240W, strain doc1, hits give low values 1.01 | locus YGL248W, strain PDE1, hits give low values 0.975 | locus YGL253W, strain hxk2, hits give low values 1.02 | locus YGR135W, strain pre9, hits give low values 0.956 | locus YGR229C, strain SMI1, hits give low values 1.02 | locus YGR252W, strain gcn5, hits give low values 0.943 | locus YHR013C, strain ard1, hits give low values 1.03 | locus YHR027C, strain rpn1, hits give low values 1.01 | locus YHR030C, strain SLT2, hits give low values 0.993 and 1.03 | locus YHR079C, strain IRE1 (second series), hits give low values 0.98 | locus YHR079C, strain IRE1, hits give low values 1.03 | locus YHR094C, strain hxt1, hits give low values 0.972 | locus YHR129C, strain ARP1, hits give low values 0.998 | locus YHR142W, strain chs7, hits give low values 1.02 | locus YHR200W, strain rpn10, hits give low values 0.981 | locus YIL066C, strain RNR3, hits give low values 0.992 | locus YIL073C, strain SPO22, hits give low values 0.958 | locus YIL125W, strain kgd1, hits give low values 0.981 | locus YIR030C, strain dcg1, hits give low values 0.975 | locus YJL092W, strain hpr5, hits give low values 0.999 | locus YJL095W, strain BCK1 (second series), hits give low values 1 | locus YJL095W, strain BCK1, hits give low values 0.975 and 1.05 | locus YJL115W, strain asf1, hits give low values 1 | locus YJL129C, strain trk1, hits give low values 0.981 | locus YJL134W, strain LCB3, hits give low values 0.99 | locus YJL154C, strain vps35, hits give low values 1.01 | locus YJL164C, strain tpk1, hits give low values 1.02 | locus YJL166W, strain qcr8, hits give low values 1.02 | locus YJL168C, strain set2, hits give low values 0.973 | locus YJL187C, strain SWE1 (second series), hits give low values 0.981 | locus YJR043C, strain POL32, hits give low values 1.04 | locus YJR066W, strain TOR1, hits give low values 0.975 | locus YJR075W, strain HOC1, hits give low values 0.985
